# Laboratory results published in PubChem BioAssay (NCATS).
# Results filed as inconclusive are left out. Activity calls are given as the source filed them. The call rests on the fitted dose curve; in most records, active means well fitted curve in the direction sought with a large enough effect; inconclusive means small, poorly fitted or top-dose-only effect, or another doubt; inactive means no such curve, though single readings can be large; an effect the other way counts as inactive or inconclusive.
# Target: Beta-2 adrenergic receptor (Homo sapiens) (UniProt P07550)
# Sequence (P07550 whole entry, looked up): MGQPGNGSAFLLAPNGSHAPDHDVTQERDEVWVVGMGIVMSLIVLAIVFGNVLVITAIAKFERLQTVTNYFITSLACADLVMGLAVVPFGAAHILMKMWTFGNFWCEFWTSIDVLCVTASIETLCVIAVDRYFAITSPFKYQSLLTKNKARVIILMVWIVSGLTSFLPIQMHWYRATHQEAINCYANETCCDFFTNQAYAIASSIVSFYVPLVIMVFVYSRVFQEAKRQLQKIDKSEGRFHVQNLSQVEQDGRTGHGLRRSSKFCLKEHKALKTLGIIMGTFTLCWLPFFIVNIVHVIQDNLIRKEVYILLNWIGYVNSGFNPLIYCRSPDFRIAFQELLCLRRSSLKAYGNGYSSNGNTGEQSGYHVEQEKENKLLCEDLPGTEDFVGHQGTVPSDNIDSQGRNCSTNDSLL
# Assay: qHTS validation assay of beta-arrestin-biased ligands of beta2-adrenergic receptor (AID 485366); further: 0% is about no effect
# Conditions: cell-based beta-arrestin recruitment to ADRB2, qHTS; series mostly up to 46.1 µM; activation: at the top concentration
# Outline: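 qHTS, Tango cells, 1500 cells/well, DMEM + 1% FBS. Cpd 18 hr at 37 degrees C. Luciferin/ATP/CoA detection mix, 15 min RT, luminescence read. %Activity from corrected signal; CRC fit, curve class.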
row,Compound,activation
1,C[N+]1(C)CCOC(O)(c2ccc(-c3ccc(C4(O)C[N+](C)(C)CCO4)cc3)cc2)C1 (centres undefined),-0.0848% (inactive)
2,COc1ccc2[nH]cc(CCN)c2c1,-0.377% (inactive)
3,NC(CCCCCP(=O)(O)O)C(=O)O (centres undefined),-0.0949% (inactive)
4,CC(C)NP(=O)(NC(C)C)OP(=O)(NC(C)C)NC(C)C,0.134% (inactive)
5,C[C@]12Cc3cn4c(nc3C=C1CCC1C2CC[C@@]2(C)[C@H]1CC[C@@]2(O)C#N)nc1ccccc14 (some centres undefined),12.7% (inactive)
6,CCCN1CC[C@@H]2c3cc(O)ccc3CC[C@@H]21,-0.119% (inactive)
7,NCCCP(=O)(O)O,0.265% (inactive)
8,C[N+](C)(C)CCOC(=O)CBr,0.487% (inactive)
9,C=CCN1C[C@@H](C)N([C@H](c2ccc(C(=O)N(CC)CC)cc2)c2cccc(OC)c2)C[C@@H]1C,0.487% (inactive)
10,Cc1o[nH]c(=O)c1CC(N)C(=O)O (centres undefined),-0.498% (inactive)
11,C[N+](C)(C)CC#CCN1CCCC1=O,1.17% (inactive)
12,NC(C(=O)O)c1cc(=O)[nH]o1 (centres undefined),3.99% (inactive)
13,O=C(O)c1cc[c]([Hg][Cl])cc1,0.124% (inactive)
14,C[Se]C[C@H](N)C(=O)O,0.0943% (inactive)
15,CO[C@H]1CC=C2CCN3CCC4=C(CC(=O)OC4)[C@]23C1,-0.259% (inactive)
16,COc1ccc(CNC(=O)/C=C/c2ccc3[nH]cc(CCN(C)C)c3c2)cc1,-0.144% (inactive)
17,COc1ccc(OC)c(C(O)C(C)N)c1 (centres undefined),-0.675% (inactive)

row,Compound,activation
1,CC12NC(Cc3ccccc31)c1ccccc12 (centres undefined),0.649% (inactive)
2,NC(=O)c1ccc(OCC(O)CN2CC=C(c3ccc(F)cc3)CC2)cc1 (centres undefined),-0.325% (inactive)
3,C=CCN1CC[C@]23c4c5ccc(O)c4O[C@H]2/C(=N/NC(=O)c2ccccc2)CC[C@@]3(O)[C@H]1C5,1.7% (inactive)
4,CC(=O)NBr,-0.553% (inactive)
5,CN1CCc2cccc(Cl)c2CC1,-0.291% (inactive)
6,CN(C(=O)Cc1ccc(Cl)c(Cl)c1)C(CN1CCCC1)c1cccc(OCC(=O)O)c1 (centres undefined),0.0736% (inactive)
7,C[C@@H]1O[C@H](C[N+](C)(C)C)CS1,-0.308% (inactive)
8,CCCN(CCC)C1CCc2cccc(O)c2C1 (centres undefined),0.28% (inactive)
9,CC(Cc1ccc(OCC(=O)O)cc1)NCC(O)c1cccc(Cl)c1 (centres undefined),2.27% (inactive)
10,NCCc1ccc(S(=O)(=O)F)cc1,-0.238% (inactive)
11,Clc1ccc(N2CC3CCC(C2)N3)nn1,-0.573% (inactive)
12,NC(=O)c1cc(N2CC2)c([N+](=O)[O-])cc1[N+](=O)[O-],1.31% (inactive)
13,O=S1(=O)N(CCN2CC=C(c3c[nH]c4cc(F)ccc34)CC2)c2cccc3c2N1CCC3,3.01% (inactive)
14,NC(Cc1ccc(N(CCCl)CCCl)cc1)C(=O)O (centres undefined),0.431% (inactive)
15,N[C@@H](CCl)C(=O)O,-0.512% (inactive)
16,NC(N)=NOCC[C@H](N)C(=O)O,0.323% (inactive)

# Target: ATP-dependent 6-phosphofructokinase (Trypanosoma brucei brucei) (UniProt O15648)
# Sequence (O15648 whole entry, looked up): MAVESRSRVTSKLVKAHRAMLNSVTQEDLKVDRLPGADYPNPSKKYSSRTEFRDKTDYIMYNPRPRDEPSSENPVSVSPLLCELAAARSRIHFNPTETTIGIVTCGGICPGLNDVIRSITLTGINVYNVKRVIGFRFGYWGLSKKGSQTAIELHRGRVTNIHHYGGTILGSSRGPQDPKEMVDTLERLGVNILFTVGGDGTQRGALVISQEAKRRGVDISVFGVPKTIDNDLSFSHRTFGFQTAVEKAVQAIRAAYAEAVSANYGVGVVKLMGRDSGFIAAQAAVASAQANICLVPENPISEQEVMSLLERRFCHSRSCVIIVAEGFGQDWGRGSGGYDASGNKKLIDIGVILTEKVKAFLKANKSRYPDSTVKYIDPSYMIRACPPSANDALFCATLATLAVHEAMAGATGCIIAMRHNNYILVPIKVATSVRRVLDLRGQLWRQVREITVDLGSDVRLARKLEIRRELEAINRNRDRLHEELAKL
# Assay: qHTS Validation Assay to Find Inhibitors of T. brucei phosphofructokinase (AID 485368); further: potency means the concentration at half of the fitted maximal effect;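 on activity change, negative = inhibition: 0% = full PFK enzyme control and -100% = wells without enzyme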
# Conditions: T. brucei PFK enzyme assay, qHTS 7-point titration; series mostly up to 57.5 µM; activity change, negative = inhibition: at the top concentration
# Outline: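 Luminescent ADP detection measures PFK turnover of fructose-6-phosphate (0.5 mM) with ATP (0.1 mM) at pH 8.0. Reaction runs 45 min at room temperature with 1.25 nM enzyme; inhibitors tested as titrations up to 57 uM.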
Compound,"activity change, negative = inhibition",outcome,Potency
NC(CCCCCP(=O)(O)O)C(=O)O (centres undefined),14.5% (inactive),,
CCCN1CC[C@@H]2c3cc(O)ccc3CC[C@@H]21,,inactive,
NCCCP(=O)(O)O,-1.81% (inactive),,
C[N+](C)(C)CCOC(=O)CBr,,inactive,
Cc1o[nH]c(=O)c1CC(N)C(=O)O (centres undefined),,inactive,
C[N+](C)(C)CC#CCN1CCCC1=O,,inactive,
NC(C(=O)O)c1cc(=O)[nH]o1 (centres undefined),6.43% (inactive),,
O=C(O)c1cc[c]([Hg][Cl])cc1,,,0.269 µM (active)
C[Se]C[C@H](N)C(=O)O,-0.276% (inactive),,
CO[C@H]1CC=C2CCN3CCC4=C(CC(=O)OC4)[C@]23C1,,inactive,
COc1ccc(CNC(=O)/C=C/c2ccc3[nH]cc(CCN(C)C)c3c2)cc1,,inactive,
NC(=O)c1ccc(OCC(O)CN2CC=C(c3ccc(F)cc3)CC2)cc1 (centres undefined),17.2% (inactive),,
CC(=O)NBr,,inactive,
CN(C(=O)Cc1ccc(Cl)c(Cl)c1)C(CN1CCCC1)c1cccc(OCC(=O)O)c1 (centres undefined),,inactive,
C[C@@H]1O[C@H](C[N+](C)(C)C)CS1,,inactive,
CC(Cc1ccc(OCC(=O)O)cc1)NCC(O)c1cccc(Cl)c1 (centres undefined),,inactive,
NCCc1ccc(S(=O)(=O)F)cc1,,inactive,
Clc1ccc(N2CC3CCC(C2)N3)nn1,,inactive,
NC(=O)c1cc(N2CC2)c([N+](=O)[O-])cc1[N+](=O)[O-],,inactive,
NC(Cc1ccc(N(CCCl)CCCl)cc1)C(=O)O (centres undefined),,inactive,
N[C@@H](CCl)C(=O)O,,inactive,
NC(N)=NOCC[C@H](N)C(=O)O,-3.27% (inactive),,

# System: not listed separately
# Assay: Quantitative high throughput screen for delayed death inhibitors of the malarial parasite plastid, 96 hour incubation (AID 488745); further: nearly all actives have a fitted effect of over 70% in size; further: potency means the concentration at half of the fitted maximal effect; on activity change, negative = inhibition: on the % scale 0 is the no-effect control and ±100 the full control effect
# Conditions: Plasmodium falciparum growth; series mostly up to 28.7 µM; activity change, negative = inhibition: at the top concentration
# Outline: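 Two-generation (96 h) exposure of luciferase-reporter P. falciparum in erythrocytes, 2% hematocrit, 0.1% parasitemia final, 37 C, 5% CO2, RPMI 1640 with 0.5% Albumax. Growth inhibition scored by reduced luminescence.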
Compound,"activity change, negative = inhibition",Potency
C[N+]1(C)CCOC(O)(c2ccc(-c3ccc(C4(O)C[N+](C)(C)CCO4)cc3)cc2)C1 (centres undefined),21% (inactive),
COc1ccc2[nH]cc(CCN)c2c1,0.822% (inactive),
NC(CCCCCP(=O)(O)O)C(=O)O (centres undefined),5.35% (inactive),
CCCN1CC[C@@H]2c3cc(O)ccc3CC[C@@H]21,-4.77% (inactive),
NCCCP(=O)(O)O,-11.2% (inactive),
C[N+](C)(C)CCOC(=O)CBr,-5.43% (inactive),
C=CCN1C[C@@H](C)N([C@H](c2ccc(C(=O)N(CC)CC)cc2)c2cccc(OC)c2)C[C@@H]1C,,4.65 µM (active)
Cc1o[nH]c(=O)c1CC(N)C(=O)O (centres undefined),0.288% (inactive),
C[N+](C)(C)CC#CCN1CCCC1=O,-12.9% (inactive),
O=C(O)c1cc[c]([Hg][Cl])cc1,,2.08 µM (active)
C[Se]C[C@H](N)C(=O)O,-6.59% (inactive),
CO[C@H]1CC=C2CCN3CCC4=C(CC(=O)OC4)[C@]23C1,-5.38% (inactive),
COc1ccc(CNC(=O)/C=C/c2ccc3[nH]cc(CCN(C)C)c3c2)cc1,,11.7 µM (active)
COc1ccc(OC)c(C(O)C(C)N)c1 (centres undefined),-12% (inactive),
CC12NC(Cc3ccccc31)c1ccccc12 (centres undefined),29.2% (inactive),
NC(=O)c1ccc(OCC(O)CN2CC=C(c3ccc(F)cc3)CC2)cc1 (centres undefined),-0.404% (inactive),
CC(=O)NBr,11% (inactive),
CN1CCc2cccc(Cl)c2CC1,10.3% (inactive),
CN(C(=O)Cc1ccc(Cl)c(Cl)c1)C(CN1CCCC1)c1cccc(OCC(=O)O)c1 (centres undefined),-4.91% (inactive),
CCCN(CCC)C1CCc2cccc(O)c2C1 (centres undefined),21.8% (inactive),
C[C@H](Cc1ccc2c(c1)OC(C(=O)O)(C(=O)O)O2)NC[C@H](O)c1cccc(Cl)c1,-2.09% (inactive),
CC(Cc1ccc(OCC(=O)O)cc1)NCC(O)c1cccc(Cl)c1 (centres undefined),1.13% (inactive),
NCCc1ccc(S(=O)(=O)F)cc1,-25.1% (inactive),
Clc1ccc(N2CC3CCC(C2)N3)nn1,-11.9% (inactive),
NC(=O)c1cc(N2CC2)c([N+](=O)[O-])cc1[N+](=O)[O-],6.24% (inactive),
O=S1(=O)N(CCN2CC=C(c3c[nH]c4cc(F)ccc34)CC2)c2cccc3c2N1CCC3,,0.465 µM (active)
NC(Cc1ccc(N(CCCl)CCCl)cc1)C(=O)O (centres undefined),,14.7 µM (active)
N[C@@H](CCl)C(=O)O,3.38% (inactive),
NC(N)=NOCC[C@H](N)C(=O)O,-24.5% (inactive),
